Test results taken from article PMC5540273 (PLoS ONE, 2017).

How the values were obtained:
DRAK1 = tested on: T1, DRAK1
T1 construct: gene STK17A

DMPK2 = tested on: T2, DMPK2
T2 construct: gene CDC42BPG

DRAK2 = tested on: T3, DRAK2
T3 construct: gene STK17B
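Note: kd values determined as follow-up on hits from a single-replicate KINOMEscan panel screen.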

Structure (SMILES): NS(=O)(=O)c1cccc(N/C=C2\C(=O)Nc3ccc(S(=O)(=O)Cc4c(Cl)cccc4Cl)cc32)c1 [GSK398099]
- Kd (DAPK1): > 10000 nM

Structure (SMILES): O=C1NC(=O)C(c2ccc(Cl)cc2)=C1Nc1cccc(Cl)c1 [SB-317651]
- Kd (CSNK1G3): > 10000 nM

Structure (SMILES): CS(=O)(=O)Cc1ccc(Nc2nccc(-c3c(-c4cccc(NC(=O)C5CCCCC5)c4)nn4ncccc34)n2)cc1 [GSK350559]
- Kd (DDR1): 23 nM

Structure (SMILES): CNc1cc(-c2ccc3c(N)n[nH]c3c2)nc(N)n1 [GSK2224810]
- Kd (CLK4): 140 nM
- Kd (DRAK1): 89 nM
- Kd (DYRK2): 33 nM

Structure (SMILES): COC(=O)C(NC(=O)NC1CCN(c2ccnc(Nc3ccc(F)cc3)n2)C1)c1ccccc1 (centres unmarked) [GSK1379712]
- Kd (CSNK1D): > 10000 nM

Structure (SMILES): COc1cccc(C2=C(Nc3cc(Cl)c(O)c(Cl)c3)C(=O)NC2=O)c1 [SB-390767]
- Kd (CSNK1G1): > 10000 nM
- Kd (DDR1): > 10000 nM

Structure (SMILES): Cc1cccc2c(-c3ccncn3)c(-c3ccc(F)cc3)nn12 [GW515532]
- Kd (CSNK1D): 1200 nM
- Kd (CSNK1E): 3400 nM
- Kd (CSNK1G3): > 10000 nM

Structure (SMILES): COc1ccc(CSc2nnc(-c3ccc4ncsc4c3)o2)cc1C(F)(F)F
- Kd (CLK4): 1100 nM

Structure (SMILES): Fc1ccc(-c2nn3cccc(F)c3c2-c2ccncc2)cc1 [GW475620]
- Kd (CSNK1D): 77 nM
- Kd (CSNK1E): 220 nM
- Kd (DMPK2): 1000 nM

Structure (SMILES): COc1ccc(Nc2nccc(N3CCC(NC(=O)C(C)c4ccc(Cl)cc4)CC3)n2)cc1 (centres unmarked) [GSK1379812]
- Kd (DYRK1A): > 10000 nM

Structure (SMILES): CC(C)c1cc(-c2ccc3c(N)n[nH]c3c2)nc(N)n1 [GSK2250882]
- Kd (DRAK1): 29 nM

Structure (SMILES): CNc1nc(-c2ccc3c(N)n[nH]c3c2)cc(N2C[C@@H](C(=O)Nc3ccccc3)CC[C@H]2C)n1 [GSK2298859]
- Kd (DRAK1): 89 nM
- Kd (DRAK2): 83 nM
